Compounds with a hit are over-represented: about 4.7% of the library has one in this group of screens.
D1 antagonist: antagonists of human D1 dopamine receptor; AID 504652; activity change, negative = inhibition, % at 10 µM; P21728; HEK293 TREx D1 cells, calcium flux, dopamine EC80; stronger effect = lower value; 360,000 tested, 3.2% active; in the data active = activity change below about -30%; note: % is set by controls: 0 for no effect and ±100 for the full control effect
Target sequence (P21728 whole entry, looked up): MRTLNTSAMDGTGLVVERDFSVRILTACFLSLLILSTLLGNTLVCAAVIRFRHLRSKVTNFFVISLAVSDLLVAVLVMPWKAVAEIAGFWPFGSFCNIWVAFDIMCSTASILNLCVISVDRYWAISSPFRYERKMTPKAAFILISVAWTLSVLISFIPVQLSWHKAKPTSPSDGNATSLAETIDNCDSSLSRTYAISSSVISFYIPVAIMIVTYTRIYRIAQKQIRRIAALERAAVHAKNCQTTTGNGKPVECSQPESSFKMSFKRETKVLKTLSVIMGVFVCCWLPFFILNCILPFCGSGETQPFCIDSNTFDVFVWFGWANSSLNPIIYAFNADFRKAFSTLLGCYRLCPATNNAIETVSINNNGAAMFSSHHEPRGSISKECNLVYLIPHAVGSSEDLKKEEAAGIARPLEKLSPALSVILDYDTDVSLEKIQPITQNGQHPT
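Using tetracycline-induced force-coupled D1 Hek293 cells and a calcium dye, signals were followed for 180 s after compound, then for 180 s after EC80 dopamine, to detect inhibitors.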
TRHR enhancer: TRH receptor (human) allosteric enhancement; 360,000 tested, 0.66% active; P34981; TRHR cells, fluo-8 calcium fluorescence, EC20 TRH enhancement; enhancement, % at 2 µM; in the data active = enhancement above about 30%; note: 0% is about no effect
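TRHR-expressing cells loaded with fluo-8 calcium dye were read kinetically (ex 480/em 530) during compound addition, then stimulated with an EC20 of TRH (10 nM final). Enhancement of the Gq-mediated intracellular calcium response was scored.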
D1 PAM: potentiators of human D1 dopamine receptor | P21728 | HEK293 TREx D1 cells, calcium flux, dopamine EC20 potentiation | potentiation, % at 10 µM | 360,000 tested, 0.036% active | AID 504651; in the data active = potentiation above about 30%; note: 0% is about no effect
D1 agonist: activates the human D1 dopamine receptor. P21728. HEK293 T-REx D1 cells, calcium flux, agonist mode. activation, % at 2 µM. 360,000 tested, 1% active. AID 504660; note: 0% is about no effect
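Agonism was scored from calcium flux recorded over 180 s (1 read/s) after pintool compound addition, following a 10-cycle baseline. Cells were inducible force-coupled HEK293 TREx D1, plated overnight at 30 C and loaded with no-wash calcium dye.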
TRHR agonist: TRH receptor (human) agonism. activation, % at 2 µM. P34981. TRHR cells, calcium flux fluo-8, FDSS agonist mode. 360,000 tested, 0.18% active. AID 493084; note: 0% is about no effect
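Read-out: compound-evoked intracellular calcium rise in TRHR cells, fluo-8 dye, kinetic FDSS fluorescence at 1 s/cycle following a 10-cycle baseline. Cells cultured overnight before dye loading (30 min–1.5 h, RT).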
The depositor's hits bear a star; / = no result given. Cut-off read from the data, not from the text of the source, unless noted: active = activation above about 30%; inactive = the rest.

SMILES	D1 antagonist	TRHR enhancer	D1 PAM	D1 agonist	TRHR agonist
CCOC(=O)C1=C(C)OC(N)=C(C(=O)OCC)C1c1cccnc1 (stereo not drawn)	-33*	1	-7	-1	-1
Cc1cccc(CC(=O)NCc2nc3cccnc3n2Cc2ccc(F)cc2)c1	14	-1	2	1	-1
NC(=O)c1cc2cc(Cl)ccc2oc1=Nc1cccc(C(F)(F)F)c1	-33*	-4	-4	-4	0
Cc1noc(C)c1S(=O)(=O)N(CC(=O)NCc1ccc(F)cc1)c1ccc(C(C)C)cc1	-35*	-12	-5	3	1
c1ccc(-n2cnc3cc(NCc4ccccn4)ccc32)cc1	0	-2	-4	0	0
CCOC(=O)CSc1nc2ccc(NC(=O)COc3ccccc3)cc2s1	-36*	-4	-2	10	0
COC(=O)c1ccccc1NC(=O)c1sc2nc(C)cc(C)c2c1NC(=O)c1ccccc1Cl	3	-12	-2	0	1
COc1ccc(CNC(=O)C2CCC(CNS(=O)(=O)c3cccs3)CC2)cc1 (stereo not drawn)	-2	1	-5	-2	0
Cc1ccc(-n2nc3c(N4CCCC(C(=O)NCc5ccccc5C)C4)nnc(C)c3c2C)cc1 (stereo not drawn)	17	2	53*	44*	0
Cc1cccc(S(=O)(=O)c2cn(Cc3ccccc3)c3cc(N4CCCCC4)c(F)cc3c2=O)c1	4	3	-3	4	0
Cc1ccc(C)c(NC(=O)Cn2cc(C(=O)c3ccncc3)c(=O)c3cc(F)ccc32)c1	12	3	0	4	0
CCN(CC)CCCn1c2c(c(SCC(=O)Nc3nccs3)nc1=O)CCC2	-56*	-6	0	2	0
CC(NC(=O)COC(=O)CC(c1ccccc1)c1ccccc1)c1ccccc1 (stereo not drawn)	-2	-5	7	11	0
NC1=NC(=Nc2ccccc2)c2ccccc21	4	5	-8	0	0
CCC(=O)Oc1ccc(C2Nc3ccccc3-c3nnc(SC)nc3O2)cc1 (stereo not drawn)	-2	-7	-1	1	0
Cc1cc(NC(=O)c2oc3c(c2C)-c2[nH]ncc2CC3)ccc1Br	-13	4	-2	2	0
CCN(CC)C(=O)c1cc(S(=O)(=O)N2CCCCC2)c[nH]1	-36*	-1	-3	8	1
Nc1c(C(=O)NCCN2CCOCC2)c2nc3ccccc3nc2n1-c1cccc(F)c1	-48*	-1	-11	1	0
CC(=O)Nc1ccc(Nc2nc(Cl)nc(Nc3ccc(NC(C)=O)cc3)n2)cc1	-36*	10	0	4	0
Cc1cccc(CN(C(=S)Nc2c(C)cccc2C)c2cccnc2)c1	-33*	-5	-6	7	-1
O=C(NCc1cn(-c2ccccc2)nc1-c1ccccc1)c1cccc([N+](=O)[O-])c1	-33*	-6	-10	2	0
COc1ccc(C)cc1NC(=O)C1CCN(S(=O)(=O)Cc2ccccc2)CC1	-47*	4	3	0	0
C/C(=N\NC(N)=O)c1ccc(-n2ccnc2)cc1	-44*	-2	-1	3	0
Cc1ccc(NC(=O)Cn2cc(C(=O)c3ccco3)c3ccccc32)c(C)c1	-12	-15	0	7	1
O=C(c1cccc(Cl)c1)C1CCCN(S(=O)(=O)c2ccccc2)C1 (stereo not drawn)	-54*	-1	-3	0	-1
SMILES	D1 antagonist	TRHR enhancer	D1 PAM	D1 agonist	TRHR agonist
O=S(=O)(c1ccc2c(c1)OCO2)N1CCN(S(=O)(=O)c2c(F)cccc2F)CC1	-18	-2	-7	0	0
Cc1ccc(N(Cc2cccs2)C(=O)c2ccc(Br)o2)cc1	-19	-11	-2	8	0
N#C/C(=C/c1ccc(-c2ccccc2)o1)c1nc(-c2cccs2)cs1	-8	0	-6	215*	68*
Cc1cc(C(=O)NNC(=S)NCc2ccccc2)cs1	3	1	2	1	0
CCCS(=O)(=O)c1c(S(=O)(=O)CCC)c2cnccn2c1C(=O)c1ccc(Cl)cc1	-4	33*	-2	-1	0
C=CCNC(=S)Nc1ccc2nsnc2c1	-90*	-3	-4	7	1
Cc1cc(C(F)(F)F)nn1Cc1n[nH]c(=S)n1-c1cccc(Cl)c1	-32*	-3	-4	3	0
O=C(NCc1ccccc1)/C(=C/c1cccc([N+](=O)[O-])c1)NC(=O)c1ccco1	-6	5	/	2	0
Cc1cccc(NS(=O)(=O)c2ccc(C(=O)NCC3CCCO3)cc2)c1C (stereo not drawn)	-15	-5	-7	14	1
CN1CCN(C2=Cc3cc(Cl)ccc3Sc3cc(F)ccc32)CC1	-9	8	-4	0	0
CCC1CN(C(=O)Nc2ccc(C)c(F)c2)c2ccccc2S1 (stereo not drawn)	11	-2	3	-1	-1
Cc1ccc2c(c1)c1c(c(=O)n(-c3ccccc3)c(=O)n1Cc1ccccc1C)n2C	-3	3	0	1	0
CCOC(=O)C1CCCN(C(=O)c2nn(-c3ccc(C)cc3)c(=O)c3c2c2ccccc2n3C)C1 (stereo not drawn)	-11	-1	0	-1	-1
O=C(Cc1ccc([N+](=O)[O-])cc1)Nc1ccc2c(c1)OCO2	0	5	-13	2	-1
CCOc1ccc(CCNC(=O)CCCn2c(=O)c3cccn3c3cccnc32)cc1	-21	-1	2	0	0
CN(C)S(=O)(=O)c1ccc(C(=O)Nc2c(C(=O)Nc3ccc(F)cc3)oc3ccccc23)cc1	17	4	-1	4	1
FC(F)(F)c1ccc(Oc2ccc3ccccc3c2Br)nc1	4	1	4	8	0
Cc1cc(NC(=O)CSc2ccc(Cl)cc2)no1	3	-3	-4	3	-5
Cc1ccc(/C=[N+](\[O-])c2ccc(N(C)C)cc2)c2nsnc12	-5	-3	3	37*	16
CC1CCCCN1C(=O)Cn1c(=O)n(CCC(=O)NCc2ccco2)c(=O)c2sccc21 (stereo not drawn)	0	35*	-1	0	0
Oc1c(C(c2cccc(Cl)c2)N2CCOCC2)sc2nc(-c3ccco3)nn12 (stereo not drawn)	/	-3	5	-1	1
COc1ccc(N2CCN(C(=O)c3cnc(SC)nc3C)CC2)cc1	-63*	-1	-1	0	0
COc1ccc(N(CC(=O)NC2CCCC2)C(=O)c2ccc(C)s2)c(OC)c1	-21	1	14	2	0
O=C(Nc1ccc(C(F)(F)F)cc1)c1ccccc1	-49*	-4	-12	1	0
